Holding throughout (details): mRNA level, 48 h; actives raise or lower the signal
Read-out in experiment [1]: Alkaline Phosphatase, Placental (ALPP) gene, ALPP (gene 250)
Put plainly: LTEA_HepaRG_ALPP: Life Technologies and Expression Analysis (LTEA) Assay for Alkaline Phosphatase, Placental (ALPP) gene using HepaRG (AID 2283468). The procedure, abridged: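 ALPP transcript level, measured by qRT-PCR and normalized to three housekeeping genes (ACTB, GAPDH, POLR2A), after 48 h dosing of differentiated HepaRG in serum-free induction medium. Top concentration 100 uM with half-log dilutions (8 points, 0.5% DMSO, duplicates); bidirectional fitting relative to DMSO.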

Read-out in experiment [2]: Bcl-2 (BAD) gene, BAD (gene 572)
Put plainly: LTEA_HepaRG_BAD: Life Technologies and Expression Analysis (LTEA) Assay for Bcl-2 (BAD) gene using HepaRG (AID 2283469). In a few lines:
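Differentiated human HepaRG cells in serum-free induction medium were exposed in duplicate for 48 h to eight concentrations (top 100 uM, half-log steps, 0.5% DMSO). BAD mRNA was quantified by qRT-PCR normalised to ACTB, GAPDH and POLR2A, with bidirectional fitting versus DMSO.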

Read-out in experiment [3]: Bcl-2 (BAX) gene, BAX (gene 581)
Put plainly: LTEA_HepaRG_BAX: Life Technologies and Expression Analysis (LTEA) Assay for Bcl-2 (BAX) gene using HepaRG (AID 2283470). In a few lines: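 Differentiated HepaRG cells exposed 48 h in serum-free induction medium, eight half-log concentrations from 100 uM, in duplicate, 0.5% DMSO vehicle. BAX mRNA by TaqMan qRT-PCR, normalised to ACTB, GAPDH and POLR2A.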

Read-out in experiment [4]: adenosine kinase (ADK) gene, ADK (gene 132)
In words: LTEA_HepaRG_ADK: Life Technologies and Expression Analysis (LTEA) Assay for adenosine kinase (ADK) gene using HepaRG (AID 2283471). The procedure, abridged: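 Following 48 h exposure of HepaRG cells in 0.5% DMSO (top concentration 100 uM, duplicate wells), ADK mRNA induction or suppression was measured by qRT-PCR, normalised to ACTB/GAPDH/POLR2A, and fitted bidirectionally relative to vehicle.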

Read-out in experiment [5]: Alpha-fetoprotein (AFP) gene, AFP (gene 174)
Put plainly: LTEA_HepaRG_AFP: Life Technologies and Expression Analysis (LTEA) Assay for Alpha-fetoprotein (AFP) gene using HepaRG (AID 2283472). The procedure, abridged: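 Differentiated human HepaRG cells exposed 48 h in serum-free induction medium, 8-point half-log series from 100 uM in 0.5% DMSO, duplicate. AFP mRNA by qRT-PCR, normalized to ACTB, GAPDH, POLR2A; bidirectional fit vs DMSO.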

Read-out in another experiment: BCL2L11 (gene 10018)
Put plainly: LTEA_HepaRG_BCL2L11: Life Technologies and Expression Analysis (LTEA) Assay for Bcl-2 (BCL2L11) gene using HepaRG (AID 2283473). In a few lines:
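BCL2L11 transcript levels are measured by Fluidigm qRT-PCR, normalized to three housekeeping genes. HepaRG cultures were plated 48 h, then treated 48 h with test chemical (top 100 uM, half-log, 0.5% DMSO vehicle); curves were fitted bidirectionally against DMSO.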

Read-out in experiment [6]: Apolipoprotein A-V (APOA5) gene, APOA5 (gene 116519)
In words: LTEA_HepaRG_APOA5: Life Technologies and Expression Analysis (LTEA) Assay for Apolipoprotein A-V (APOA5) gene using HepaRG (AID 2283474). The procedure, abridged: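 APOA5 transcript levels were quantified by qRT-PCR, normalized to three housekeeping genes, after 48 h chemical treatment of HepaRG cells (8 points, 100 uM maximum, half-log steps, 0.5% DMSO). Curves fitted in both directions against vehicle.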

Read-out in experiment [7]: Apoptosis regulator Bcl-2 (Homo sapiens) (UniProt P10415)
In words: LTEA_HepaRG_BCL2: Life Technologies and Expression Analysis (LTEA) Assay for Bcl-2 gene using HepaRG (AID 2283475). In a few lines:
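Differentiated human HepaRG cells in serum-free induction medium exposed 48 h, in duplicate, to 8-point half-log series from 100 uM in 0.5% DMSO. BCL2 mRNA by qRT-PCR (TaqMan/Fluidigm), normalized to ACTB, GAPDH, POLR2A; bidirectional fit against DMSO.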

Read-out in experiment [8]: Bcl-2 (BID) gene, BID (gene 637)
In words: LTEA_HepaRG_BID: Life Technologies and Expression Analysis (LTEA) Assay for Bcl-2 (BID) gene using HepaRG (AID 2283476). In a few lines: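 Gene expression by qRT-PCR in HepaRG cells after 48 h exposure, duplicate wells, eight half-log concentrations topping at 100 uM in 0.5% DMSO. Normalized to ACTB, GAPDH, POLR2A; bidirectional fitting relative to DMSO.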

Read-out in the next experiment: Caspase-3 (Homo sapiens) (UniProt P42574)
In words: LTEA_HepaRG_CASP3: Life Technologies and Expression Analysis (LTEA) Assay for cysteine-aspartic acid protease (CASP3) using HepaRG (AID 2283477). In a few lines:
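Expression of CASP3 was quantified by TaqMan qRT-PCR against three housekeeping genes (ACTB, GAPDH, POLR2A), bidirectionally versus 0.5% DMSO. HepaRG cultures received compounds in duplicate, top 100 uM with half-log steps, for 48 h in serum-free induction medium.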

Read-out in experiment [9]: Cytochrome P450 (CYP24A1), CYP24A1 (gene 1591)
In words: LTEA_HepaRG_CYP24A1: Life Technologies and Expression Analysis (LTEA) Assay for Cytochrome P450 (CYP24A1) using HepaRG (AID 2283478). In a few lines:
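mRNA of CYP24A1 quantified by TaqMan qRT-PCR (ACTB/GAPDH/POLR2A normalization) after 48 h chemical exposure of HepaRG cells, top concentration 100 uM, half-log steps, 0.5% DMSO vehicle, duplicates. Curves fitted bidirectionally against DMSO baseline.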

Read-out in experiment [10]: Cytochrome P450 (CYP1A2), CYP1A2 (gene 1544)
Put plainly: LTEA_HepaRG_CYP1A2: Life Technologies and Expression Analysis (LTEA) Assay for Cytochrome P450 (CYP1A2) using HepaRG (AID 2283479). The procedure, abridged:
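CYP1A2 transcript measured by TaqMan qRT-PCR against three housekeeping genes after 48-hour chemical exposure of HepaRG cells. Eight-point half-log series topping at 100 uM in 0.5% DMSO, duplicates; gain or loss fitted relative to vehicle.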

Read-out in experiment [11]: cysteine-aspartic acid protease (CASP8), CASP8 (gene 841)
Put plainly: LTEA_HepaRG_CASP8: Life Technologies and Expression Analysis (LTEA) Assay for cysteine-aspartic acid protease (CASP8) using HepaRG (AID 2283480). In a few lines:
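Differentiated human HepaRG cells, plated 48 h then switched to serum-free induction medium, were exposed in duplicate for 48 h to 8 half-log concentrations up to 100 uM in 0.5% DMSO. CASP8 mRNA was quantified by qRT-PCR, normalized to ACTB/GAPDH/POLR2A.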

Read-out in experiment [12]: Cytochrome P450 (CYP2B6), CYP2B6 (gene 1555)
Put plainly: LTEA_HepaRG_CYP2B6: Life Technologies and Expression Analysis (LTEA) Assay for Cytochrome P450 (CYP2B6) using HepaRG (AID 2283481). The procedure, abridged:
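CYP2B6 transcript level quantified by qRT-PCR against three housekeeping genes, fitted bidirectionally relative to DMSO. HepaRG cultures received chemicals for 48 h, 8-point half-log series from 100 uM in 0.5% DMSO, duplicate wells, serum-free induction medium.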

Read-out in experiment [13]: Cytochrome P450 2C19 (Homo sapiens) (UniProt P33261)
Put plainly: LTEA_HepaRG_CYP2C19: Life Technologies and Expression Analysis (LTEA) Assay for CYP2C19 using HepaRG (AID 2283482). The procedure, abridged: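 CYP2C19 transcript levels by qRT-PCR, normalized to three housekeeping genes, in HepaRG cells after 48 h chemical exposure. Eight-point half-log series topping at 100 uM, 0.5% DMSO vehicle. Increases and decreases both fitted against DMSO.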

Read-out in another experiment: CYP2C8 (gene 1558)
In words: LTEA_HepaRG_CYP2C8: Life Technologies and Expression Analysis (LTEA) Assay for CYP2C8 using HepaRG (AID 2283483). The procedure, abridged:
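Differentiated human HepaRG cells were exposed for 48 h in serum-free induction medium to eight half-log concentrations up to 100 uM in 0.5% DMSO, in duplicate. CYP2C8 mRNA was measured by TaqMan qRT-PCR, normalized to ACTB, GAPDH and POLR2A, and fitted bidirectionally against DMSO.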

Read-out in a further experiment: CYP2C9 (gene 1559)
Put plainly: LTEA_HepaRG_CYP2C9: Life Technologies and Expression Analysis (LTEA) Assay for CYP2C9 using HepaRG (AID 2283484). The procedure, abridged: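 Differentiated human HepaRG cells were exposed 48 h in serum-free induction medium to eight half-log concentrations up to 100 uM in 0.5% DMSO. CYP2C9 mRNA was measured by qRT-PCR, normalized to ACTB, GAPDH and POLR2A, and fitted bidirectionally against DMSO.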

Read-out in another experiment: CYP2E1 (gene 1571)
In words: LTEA_HepaRG_CYP2E1: Life Technologies and Expression Analysis (LTEA) Assay for CYP2E1 using HepaRG (AID 2283485). In a few lines: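 HepaRG cells, plated 48 h, then exposed 48 h in serum-free induction medium to eight half-log concentrations from 100 uM in 0.5% DMSO, duplicate. CYP2E1 mRNA by qRT-PCR, normalized to ACTB/GAPDH/POLR2A; bidirectional fit versus DMSO.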

Read-out in the next experiment: CYP4A11 (gene 1579)
Put plainly: LTEA_HepaRG_CYP4A11: Life Technologies and Expression Analysis (LTEA) Assay for CYP4A11 using HepaRG (AID 2283486). In a few lines: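 Readout is CYP4A11 transcript level by qRT-PCR, normalized to three housekeeping genes and fitted bidirectionally against 0.5% DMSO. Human HepaRG cells were treated 48 h, in duplicate, with an 8-point half-log series topping at 100 uM.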

Read-out in experiment [14]: Cytochrome P450 3A4 (Homo sapiens) (UniProt P08684)
Put plainly: LTEA_HepaRG_CYP3A4: Life Technologies and Expression Analysis (LTEA) Assay for CYP3A4 using HepaRG (AID 2283487). The procedure, abridged:
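In a human hepatic line (HepaRG), duplicate wells were treated 48 h with up to 100 uM chemical in half-log dilutions. Endpoint: CYP3A4 mRNA induction or loss relative to 0.5% DMSO vehicle, by qRT-PCR.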

Active and inactive are the calls of the source. The calls were made as follows: active = hit-call score of the fitted dose curve at least 0.9, where 1 is the maximum; inactive = score below 0.9.

What is called AC50 is the midpoint of the concentration-response curve, whichever way the signal moves.

Sequence of Caspase-3 (Homo sapiens) (P42574 whole entry, looked up): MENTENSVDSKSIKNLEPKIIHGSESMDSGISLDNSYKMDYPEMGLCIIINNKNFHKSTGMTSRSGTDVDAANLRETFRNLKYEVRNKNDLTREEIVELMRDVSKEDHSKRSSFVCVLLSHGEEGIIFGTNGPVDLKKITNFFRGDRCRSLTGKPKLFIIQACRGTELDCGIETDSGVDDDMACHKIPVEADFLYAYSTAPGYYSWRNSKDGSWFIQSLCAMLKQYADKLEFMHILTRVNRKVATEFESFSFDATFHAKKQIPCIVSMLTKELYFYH
Sequence of Cytochrome P450 2C19 (Homo sapiens) (P33261 whole entry, looked up): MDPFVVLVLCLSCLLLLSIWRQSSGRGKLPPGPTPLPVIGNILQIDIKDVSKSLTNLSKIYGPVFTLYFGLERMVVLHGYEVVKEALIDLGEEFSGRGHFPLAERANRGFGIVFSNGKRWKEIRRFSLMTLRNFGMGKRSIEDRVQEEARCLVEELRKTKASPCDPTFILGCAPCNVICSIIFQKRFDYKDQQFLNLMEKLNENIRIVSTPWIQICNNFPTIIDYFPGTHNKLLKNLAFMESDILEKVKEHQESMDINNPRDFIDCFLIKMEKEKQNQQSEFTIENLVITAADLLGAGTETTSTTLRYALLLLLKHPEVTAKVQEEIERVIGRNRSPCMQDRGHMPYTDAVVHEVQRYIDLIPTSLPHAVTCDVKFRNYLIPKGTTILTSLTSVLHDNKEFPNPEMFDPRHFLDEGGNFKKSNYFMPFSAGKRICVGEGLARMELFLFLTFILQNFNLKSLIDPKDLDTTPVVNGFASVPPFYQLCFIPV
Sequence of Apoptosis regulator Bcl-2 (Homo sapiens) (P10415 whole entry, looked up): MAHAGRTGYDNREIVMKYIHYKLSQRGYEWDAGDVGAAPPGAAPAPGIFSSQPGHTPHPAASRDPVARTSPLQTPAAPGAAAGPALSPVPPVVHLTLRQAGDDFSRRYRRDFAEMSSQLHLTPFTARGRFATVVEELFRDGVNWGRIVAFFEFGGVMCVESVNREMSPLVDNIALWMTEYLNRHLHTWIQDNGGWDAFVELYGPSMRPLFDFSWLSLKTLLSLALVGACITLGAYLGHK
Sequence of Cytochrome P450 3A4 (Homo sapiens) (P08684 whole entry, looked up): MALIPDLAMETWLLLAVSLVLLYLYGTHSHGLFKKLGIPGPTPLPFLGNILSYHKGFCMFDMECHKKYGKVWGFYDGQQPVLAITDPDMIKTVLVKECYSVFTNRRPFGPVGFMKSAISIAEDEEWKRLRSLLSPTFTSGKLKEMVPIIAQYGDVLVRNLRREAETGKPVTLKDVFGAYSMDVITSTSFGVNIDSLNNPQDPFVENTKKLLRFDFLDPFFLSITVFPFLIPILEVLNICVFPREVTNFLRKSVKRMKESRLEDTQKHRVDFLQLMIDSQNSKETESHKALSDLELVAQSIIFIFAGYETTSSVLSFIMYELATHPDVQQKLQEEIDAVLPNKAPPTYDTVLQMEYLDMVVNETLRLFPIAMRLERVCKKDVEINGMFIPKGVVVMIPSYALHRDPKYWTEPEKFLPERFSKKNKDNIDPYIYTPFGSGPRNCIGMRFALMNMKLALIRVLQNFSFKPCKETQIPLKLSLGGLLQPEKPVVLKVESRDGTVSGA

For the compound `CC(=NC#N)N(C)Cc1ccc(Cl)nc1`, the outcome (in experiment [1]; in experiment [2]; in [3]; in experiment [4]; in experiment [5]; with BCL2L11 (gene 10018)) was inactive. In addition, the compound was called inactive (in experiment [6]; in experiment [7]; in experiment [8]; in the experiment with Caspase-3 (Homo sapiens); in [9]; in [10]). Further, the compound was called inactive (in experiment [11]; in [13]; in the experiment with CYP2C9 (gene 1559); in the experiment with CYP2E1 (gene 1571); with CYP4A11 (gene 1579)). Moreover, the AC50 (in [12]; in the experiment with CYP2C8 (gene 1558); in [14]) was 50 µM (active) in each case.

On to `O=c1ccc(=O)[nH][nH]1`, for which the call (in experiment [1]; in [2]; in experiment [3]; in experiment [5]; with BCL2L11 (gene 10018); in [6]) was inactive. Moreover, the result (in experiment [7]; in [8]; with Caspase-3 (Homo sapiens); in experiment [9]; in [10]; in experiment [11]) was inactive. Besides, the result (in [13]; with CYP2C8 (gene 1558); in the experiment with CYP2C9 (gene 1559); with CYP4A11 (gene 1579); in experiment [14]) was inactive. For the same compound, the AC50 is 4.2 µM (active) in [12] and 16 µM (active) with CYP2E1 (gene 1571).

Take `CCCCOC(=O)c1ccccc1C(=O)O`: the compound was called inactive (in [2]; in experiment [3]; in [4]; in experiment [5]; with BCL2L11 (gene 10018); in experiment [6]). Further, the outcome (in experiment [7]; in [8]; with Caspase-3 (Homo sapiens); in experiment [9]; in experiment [11]; in experiment [13]) was inactive. Besides, the outcome (with CYP2C8 (gene 1558); with CYP2C9 (gene 1559); in the experiment with CYP2E1 (gene 1571); in the experiment with CYP4A11 (gene 1579); in [14]) was inactive. Moreover, the figures for the AC50 in experiment [10] and in [12] were 32.8 µM (active) and 10.2 µM (active), respectively.
